What follows are targets tested with CCCCOc1c(C(=O)c2c(F)cc(C)cc2F)c[nH]c2nncc1-2 (assay: fraction of 1-bp insertions among edited reads; higher = more 1-bp insertion outcomes). Details: mESC; 2uM; 72 h treatment, harvest day 5.

| Target | fraction of 1-bp insertions among edited reads |
| --- | --- |
| 35.0 (DMSO control at this site: 1-bp insertion 0.01, MH deletion 0.72, edited 0.098) CCACTTTTAGAGAGGGTGAAAATCATCAGTTATCATCAGGGCAACAAATTGCTTTCTCCTA | 0.00887 |
| 16.0 (DMSO control at this site: 1-bp insertion 0.172, MH deletion 0.29, edited 0.05) CGGACTGCACACATGGGTAGGATCGTGCACGCGAGGTAGGATCGTGCACGCGAAGTTATTC | 0.138 |
| 19.0 (DMSO control at this site: 1-bp insertion 0.121, MH deletion 0.101, edited 0.057) TCTGCAGGGGTCGGAACCCGGGGGCTAGGGCTATCCCGGGGGCTAGGGCTATTAGCGAACC | 0.0994 |
| 22.0 (DMSO control at this site: 1-bp insertion 0.573, MH deletion 0.229, edited 0.045) CTGATGGTTGAAGGATTTAGCCGGGGTCCTAGACGCCGGGGTCCTAGACGAAAGGGCCACG | 0.613 |
| 38.0 (DMSO control at this site: 1-bp insertion 0.063, MH deletion 0.487, edited 0.17) GGGCTGGGTGCTAAAATGAGGAGCTCCAAGAAGACTGAGGTGAACCTGGAGGCCCCTGAGC | 0.0554 |
| 5.0 (DMSO control at this site: 1-bp insertion 0.214, MH deletion 0.567, edited 0.105) CGCTGACCCGAGACCTACGCGAACCGAAATCGGCGACCGGTGCGCAAGCAGGGCTGGCGTC | 0.226 |
| 1.0 (DMSO control at this site: 1-bp insertion 0.521, MH deletion 0.323, edited 0.141) GTGTCACAGTGCACGAGTGACGGGATAATGTGCTGACAGGTAATTGATAGGCTTCCAACTT | 0.595 |
| 0.0 (DMSO control at this site: 1-bp insertion 0.463, MH deletion 0.339, edited 0.14) AGGATTACCGAGACCTACGCGAACCGAAATCGCTGTCCGGTGCGCAAGCAGGGCTGGCGTC | 0.504 |
| 3.0 (DMSO control at this site: 1-bp insertion 0.109, MH deletion 0.149, edited 0.09) TGCTAGCGCCCCCACAAAGCGGACCAGCCAGCACTATAGGGAATAAGGCCAACTTGCACCC | 0.16 |
| 7.0 (DMSO control at this site: 1-bp insertion 0.128, MH deletion 0.374, edited 0.098) TACTCAACCGAGACCTACGCGAACCGAAATCGTATGCCGGTGCGCAAGCAGGGCTGGCGTC | 0.164 |
| 39.0 (DMSO control at this site: 1-bp insertion 0.328, MH deletion 0.371, edited 0.204) CTGCACAGTCACTTAGGATAGGAGAAGATGATGTATAGGGTTTAGTGGGAGATGTTGCAAG | 0.418 |
| 21.0 CGATTGAGAGTCAAACGGGCCAGAAAACTCCGGGAACGGGCCAGAAAACTCCGGGGCATGG | 0.0327 |
| 25.0 (DMSO control at this site: 1-bp insertion 0.017, MH deletion 0.774, edited 0.143) GGGCCTGAATGGTGTGGACATCTACTCGCTGGTGAGCTGGTGACTGAAAACATTCAGTGGC | 0.017 |
| 27.0 CCAGAATTAGAACATATCATCTGGACCCTTTTCCATCTGGACCCTTTTCCAGCACACCCTG | 0.138 |
| 40.0 (DMSO control at this site: 1-bp insertion 0.072, MH deletion 0.192, edited 0.189) GCGAATCAACTGTTCAACAACAGCAGCAGCCACCTGGAGGACTACAGTGGCCTGTCCGTGT | 0.072 |
| 42.0 (DMSO control at this site: 1-bp insertion 0.145, MH deletion 0.655, edited 0.132) GGGCTAAACCTATGAGCACAGTAGAACTAAGGGTGGGTGGTGTAGCTAAAGAACTTGACCA | 0.144 |
| 28.0 (DMSO control at this site: 1-bp insertion 0.035, MH deletion 0.77, edited 0.142) TGGTTCTTCCTTTGTAGAGAGTGTTCATCTGGGAATCTGGGACTTGGATGAGACAATCATT | 0.0391 |
| 2.0 (DMSO control at this site: 1-bp insertion 0.364, MH deletion 0.356, edited 0.125) GGTGCCCCCGAGACCTACGCGAACCGAAATCGATGTCCGGTGCGCAAGCAGGGCTGGCGTC | 0.379 |

From the supplement of paper PMC8387472
